Measured values as given in the supplement of paper PMC3334620.
Over roughly 33,000 sequences, “E-score (-0.5 to 0.5)” has its median near -0.0034; the highest 2% begin near 0.25. The list comes from a sample in which the highest values are over-represented; it also holds similar and randomly drawn sequences.

Target: T1, Yap3 (UniProt P38749)
T1 sequence: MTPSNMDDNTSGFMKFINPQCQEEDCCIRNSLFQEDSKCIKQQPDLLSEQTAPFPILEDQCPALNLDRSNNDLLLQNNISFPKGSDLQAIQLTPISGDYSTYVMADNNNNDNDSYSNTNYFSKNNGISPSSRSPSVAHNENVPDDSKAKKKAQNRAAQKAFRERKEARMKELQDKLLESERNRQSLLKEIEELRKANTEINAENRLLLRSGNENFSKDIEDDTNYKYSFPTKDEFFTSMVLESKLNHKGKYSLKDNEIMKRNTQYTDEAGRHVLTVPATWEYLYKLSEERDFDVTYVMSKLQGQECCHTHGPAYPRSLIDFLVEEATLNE
Assay: PBM E-score (8-mer binding enrichment) (E-score (-0.5 to 0.5)); higher = stronger / more preferred TF binding
Settings: protein concentration: 100 nM; construct: GST-full length
Procedure: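 Universal 'all 10-mer' protein binding microarrays (Agilent AMADID 015681) probed with GST-tagged S. cerevisiae TFs (full-length or DBD) made by in vitro transcription/translation (PURExpress), about 100-200 nM. Bound TF was detected with fluorescent anti-GST. Each ungapped 8-mer (which stands for itself and its reverse complement) is scored by the PBM enrichment score (E-score), a modified Wilcoxon-Mann-Whitney statistic from -0.5 to +0.5, computed with the Universal PBM Analysis Suite. Scale: above 0.35 generally sequence-specific binding.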

Row | Sequence | PBM E-score
1 | CACTATAA | -0.00697
2 | CTGATTTA | 0.14
3 | ACGGCAAA | 0.134
4 | GATAGATA | 0.0286
5 | AATTTACG | 0.239
6 | ATGAGTAA | 0.284
7 | ACCCAAAC | 0.0961
8 | GGCTGCAC | -0.206
9 | CCACCATC | -0.238
10 | TTCTGAAA | 0.145
11 | GGAATCGA | -0.059
12 | ACTTATAC | 0.174
13 | GATTAAAA | 0.192
14 | AATTTGAA | 0.131
15 | AATGGAAT | 0.275
16 | CATCGCAC | -0.0244
17 | ACGAGGCT | 0.117
18 | AACCTAAA | 0.142
19 | GTATTTGA | 0.137
20 | ACTAATAT | 0.301
21 | GTTAATCA | 0.256
22 | AAAATTTG | 0.0972
23 | AATAGTAC | 0.0612
24 | ACTGAAAG | 0.114
25 | CTTGGTGC | -0.023

Row | Sequence | PBM E-score
26 | ACAGATGG | 0.00201
27 | ATTAGTTG | 0.192
28 | ACAACAGA | -0.0683
29 | CATAATAC | 0.24
30 | TCGCAAGA | -0.0427
31 | TGAAAGCA | 0.254
32 | ATGGCACC | -0.14
33 | ACAAGTTA | 0.16
34 | TGACTGCA | -0.167
35 | ATTTCGAA | 0.261
36 | ACGTGAAA | 0.211
37 | CAAATACC | 0.0818
38 | AATATATA | 0.229
39 | CTCCTACC | -0.275
40 | ATCAGGCA | -0.0855
41 | AATAATTA | 0.316
42 | GATTTCAA | 0.0767
43 | CTTTGACC | 0.0628
44 | AACAATTA | 0.323
45 | GCGATGAC | 0.0826
46 | AGCCCGCA | -0.123
47 | CAATCAAC | 0.217
48 | CTACTACA | 0.225
49 | GCAAATCC | 0.156
50 | ACTATAAA | 0.237

Row | Sequence | PBM E-score
51 | AACTATAC | 0.0711
52 | CTGTGCCA | -0.119
53 | CTCCCTCA | -0.122
54 | TTTATAAA | 0.277
55 | ATTGTATG | 0.151
56 | AGTGATCC | -0.0505
57 | AGAACGAA | 0.233
58 | AGTGCATA | -0.0677
59 | CGTCCCTA | -0.206
60 | AATTTATA | 0.294
61 | GATTACCA | 0.153
62 | ACCTCTCC | -0.165
63 | CCTAATGA | 0.128
64 | ATCAATTA | 0.318
65 | TATGTAAA | 0.262
66 | ATCTATAA | 0.0384
67 | ATGAATGA | 0.106
68 | CGCAATAA | 0.191
69 | AAGAACGA | 0.142
70 | ACATGTAA | 0.184
71 | AGCATATA | 0.0558
72 | GTTTGAGA | -0.0917
73 | ATATATTA | 0.32
74 | ATGTAACG | 0.164
75 | ACAACCAG | 0.0808

Row | Sequence | PBM E-score
76 | AACGGATA | 0.255
77 | CTTTACGA | -0.0493
78 | AACGGAAA | 0.171
79 | ATACCATA | 0.241
80 | TACTAAAA | 0.255
81 | CATAAATA | 0.197
82 | AATATAAA | 0.282
83 | CGAGATAA | 0.29
84 | ATAGTTAA | 0.114
85 | GCGCGCGA | 0.121
86 | ATAGTAAA | 0.238
87 | AAGGCCAC | -0.143
88 | CTGAGGAA | -0.0654
89 | ACGGAGAT | -0.0531
90 | ATAATGTA | 0.292
91 | AATGTAAG | 0.307
92 | ATGGCCAA | -0.114
93 | TACTAACA | 0.294
94 | GTCCTAAC | -0.0915
95 | CCAATGCC | -0.162
96 | CTTATCAC | -0.0604
97 | ACCCCTTC | -0.182
98 | GATATTCC | 0.12
99 | AGCAACTA | 0.143
100 | CGGGTAAC | -0.0884

Row | Sequence | PBM E-score
101 | TAGCAACA | 0.114
102 | CTATTACA | 0.163
103 | AAAAACTC | 0.072
104 | GGCAGTCA | -0.11
105 | AATAAATG | 0.216
106 | CAGTAATG | 0.0685
107 | ACGTAAAA | 0.198
108 | ACACATAA | 0.299
109 | ATAGGGCC | -0.174
110 | AGTAACTG | 0.0876
111 | TAATTTCA | 0.309
112 | GCCAATTA | 0.193
113 | GCAACAAA | 0.193
114 | GTAATATA | 0.354
115 | GGCTACGA | -0.0605
116 | CATACACC | 0.0314
117 | AGCTTGGC | -0.207
118 | ATATTTTG | 0.157
119 | ATGTAGCA | -0.00878
120 | ACTACTAT | 0.255
121 | ACCTCTCT | -0.175
122 | CAAGAACA | -0.0451
123 | ATCATAAA | 0.193
124 | CGCATTGA | 0.125
125 | CTCCAACA | 0.141

Row | Sequence | PBM E-score
126 | ACTAATCA | 0.255
127 | AAACATAT | 0.305
128 | GCTTCTCA | -0.0894
129 | ACAGAAAA | 0.198
130 | ACAAAACC | 0.272
131 | GCCGTATA | 0.141
132 | ACTAATCT | 0.00634
133 | AGCAAAGA | 0.0203
134 | CGCGCTGA | 0.0303
135 | TATCTGCA | 0.0463
136 | AATATTTA | 0.295
137 | AATTTATC | 0.325
138 | ATGAAAAT | 0.209
139 | CTTAGTAA | 0.429
140 | GACTAATA | 0.326
141 | AACTTTAA | 0.234
142 | GGAGCCTA | -0.0407
143 | CAGAAACC | 0.0742
144 | ACCACAGT | 0.143
145 | CCTACTAC | -0.17
146 | ATTAGTTA | 0.291
147 | ATATTCTA | 0.175
148 | GTTAATGA | 0.133
149 | GGTCCCAA | -0.151
150 | TATGCAGA | 0.0525

Row | Sequence | PBM E-score
151 | CGTGAACC | -0.157
152 | ACGTCTCT | -0.138
153 | TAGGTAGA | 0.076
154 | GTCCATAA | -0.0433
155 | AACAGGCC | -0.258
156 | ATCGGAAA | 0.112
157 | GGCCCAAA | -0.0982
158 | GTAATGGA | 0.288
159 | ATGCAGAC | -0.0609
160 | CACGTAAA | -0.0521
161 | TGTCGAAA | -0.0162
162 | TATTGACA | 0.0463
163 | AAAATTGC | 0.0358
164 | ATGACGTG | 0.127
165 | AATTTTAT | 0.266
166 | ATATAAAT | 0.242
167 | CATTAGAA | 0.123
168 | CATGTAAA | 0.0358
169 | GCAAACAA | 0.272
170 | CTGGTATA | -0.0636
171 | AGTATATG | 0.157
172 | CGGCGATC | -0.086
173 | CCTATTAC | 0.176
